This note sets out measurements from PubChem BioAssay.

Chain of Alpha-bungarotoxin (Bungarus multicinctus) (P60615 whole entry, looked up): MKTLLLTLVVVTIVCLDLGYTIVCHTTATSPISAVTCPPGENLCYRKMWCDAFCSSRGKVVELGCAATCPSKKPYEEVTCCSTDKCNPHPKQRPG

The assay concerns the target Alpha-bungarotoxin (Bungarus multicinctus) (UniProt P60615). Nature of the assay: alpha-bungarotoxin binders on microarray, profiling panel, artefact control for SMM control protein annotation, biochemical, small-molecule microarray, Alexa647 label, 635/667 nm fluorescence (AID 1117). The following applies: alpha-BTX-A647 binding fluorescence, higher = more signal.
The molecule `CCCCCCCCCCC(O)C1C=CC2C(=O)N(C)C(=O)C2N1N1CCCCC1` (configuration not stated) registered a composite z-score of -1.09. In turn, `CCCC[C@@H]1C[C@H]1[C@@H](NC(=O)Cc1ccccc1)c1ccc(Cl)cc1` yielded a composite z-score of 2.14.

For `CC(C)=CCN(C(=O)C#Cc1ccccc1)[C@H](CO)c1ccccc1`, the composite z-score came to 0.14. Molecule `COc1ccc(NC(=O)O[C@H]2[C@H](OC(=O)Nc3ccc4c(c3)OCO4)[C@H](OC(=O)Nc3ccc4c(c3)OCO4)[C@@H](OC)O[C@@H]2CO)cc1` showed a composite z-score of 0.425.

Consider `CCCC[C@H]1OB(O)C[C@H]2C1=C(C)C[C@H]1C(=O)C=CC(=O)[C@H]12`, for which the composite z-score came out at 0.178. Consider `CO[C@H]1O[C@H](CO)[C@@H](OC(=O)Nc2ccccc2)[C@@H]2OC(=O)[C@H](Cc3ccccc3)C/C=C/C[C@@H](Cc3ccccc3)C(=O)O[C@@H]12`, for which the composite z-score worked out at 0.269.

Molecule `C[C@H]1C2[C@H](Cc3ccccc3)NC(=O)[C@]23C(=O)NCC(=O)N2CCC[C@H]2C(=O)NC/C=C\C/C=C/C3[C@@H]2O[C@]12C` (some centres not stated) came in with a composite z-score of -0.246. The figure for `[N-]=[N+]=NCc1ccccc1C[C@]1(C(=O)O)COC(c2ccc(OCCCO)cc2)=N1` is -0.711; for `CC(C)CNC(=O)[C@@]1(C)c2ccccc2C(=O)N(Cc2cc(F)cc(C(F)(F)F)c2)[C@H]1c1ccc(CO)cc1` it is 0.884. In the case of `CN(C)CCCNC(=O)[C@@H]1c2ccccc2C(=O)N(C2Cc3ccccc3C2)[C@H]1c1ccc(CO)cc1`, the composite z-score came out at 0.438. The figure for `CCN(CC)c1ccc(N2CC=CC34O[C@@H]5C=CCOC(=O)[C@@H]5[C@H]3C(=O)N(CCO)[C@@H]4C2=O)cc1` (some centres not stated) is -1.29. Molecule `COc1ccccc1CN1C(=O)c2ccccc2[C@@H](C(=O)NCCCN(C)C)[C@@H]1c1ccc(CO)cc1` gave a composite z-score of 0.256.
